Hits are enriched below; roughly 5.3% of the tested compounds scored in any of these assays.
LASV entry inh = blocks Lassa virus binding to or entry into cells | Lassa virus pseudotype entry inhibition, cell reporter | Potency, µM (titrated, usually from 37.9 µM), for inactives: at the top dose activity change, negative = inhibition, most hits filed as inhibitors | 300,000 tested, 1.2% active | AID 540256; calls by dose curve; tested in HEK293 cells; also: nearly all actives have a fitted effect of over 50% in size
Marburg entry inh = Marburg virus entry inhibition; Marburg virus pseudotyped entry inhibition, cell reporter; 300,000 tested, 1.8% active; Potency, µM (highest dose often 37.8 µM), inactives show at the top dose activity change, negative = inhibition, hits mostly inhibitors; calls by dose curve; tested in HEK293 cells
VACV Venus inh = vaccinia inhibition (Venus reporter) | Vaccinia virus Venus reporter expression, fluorescence | Potency, µM (highest dose often 36.5 µM), for the others: at the highest dose activity change, negative = inhibition, hits mostly inhibitors | 330,000 tested, 0.46% active | AID 720580; calls by dose curve; tested in A549 cells; also: nearly all actives have a fitted effect of over 30% in size
VACV mCherry inh = inhibitors of vaccinia virus infection (mCherry reporter signal). Potency, µM (titrated, usually from 36.5 µM), inactives show at the top dose activity change, negative = inhibition, usual class: inhibitors. Vaccinia virus mCherry reporter infection, fluorescence. 310,000 tested, 0.63% active; calls by dose curve; tested in A549 cells; also: nearly all actives have a fitted effect of over 35% in size
HCV inh = inhibitors of hepatitis C virus infection | Huh7.5.1 HCVcc-Cre infection, luciferase reporter, 44 h | Potency, µM (top dose mostly 41.8 µM), inactives show at the top dose activity change, negative = inhibition, actives largely listed as inhibitors | 340,000 tested, 3.4% active | AID 651820; active = well fitted inhibition curve with a large enough effect; inconclusive = small, poorly fitted or top-dose-only effect, or another doubt; inactive = no such curve, though single readings can be large or run the other way
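Luciferase read-out (15 sec integration) after a 15 min room-temperature substrate step quantifies HCVcc-Cre infection. Cells, 1,000 per well, had compound added 4 h post-plating, then virus at ~0.5 moi, and were cultured 44 h.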
FMDV inh = blocks foot and mouth disease virus; FMDV antiviral cell-based qHTS; Potency, µM (top dose mostly 57.9 µM), inactives show top-dose activity change, negative = inhibition, hits mostly inhibitors; 410,000 tested, 1.2% active; AID 1159524; calls by dose curve; tested in HEK293T cells; also: read-out not given here; nearly all actives have a fitted effect of over 45% in size
Active calls of the source: *; i = inactive; ? = inconclusive; . = no result given; [ ] = another dose, or the depositor's remark. % is scaled to controls: 0 for no effect and ±100 for the full control effect; potency is read from the fitted curve at half-maximal effect.

SMILES | LASV entry inh | Marburg entry inh | VACV Venus inh | VACV mCherry inh | HCV inh | FMDV inh
Cc1nc2c(C(=O)NCc3ccccc3)cnn2c(C)c1Cc1ccc(F)cc1 | -24%[46.1 µM] | . | -21% | -24% | . | -1%
CC(C)NC(=O)C1CCCN(S(=O)(=O)c2ccc3c(ccn3C)c2)C1 (centres undefined) | 24%[46.1 µM] | . | 3% | -4% | . | -14%
Cc1ccc(C(=O)O/N=C(\N)c2ccccn2)cc1 | ? | ? | 7% | -1% | 13% | 3.2µM*
COc1ccc(C(=O)/C=C/c2ccc(OC)c(Cn3nnc4ccccc43)c2)cc1 | ? | ? | ? | 13µM* | -25% | 13µM*
CCOC(=O)c1cnc(-n2nc(C)cc2C)nc1NC1CCCC1 | ? | 11µM* | -16%[7.34 µM] | -14%[7.34 µM] | 1.1µM* | ?
Cc1nnc(Sc2cc(NCCO)c([N+](=O)[O-])c3nonc23)s1 | ? | ? | -12% | i | ? | ?
Cc1ccc(NC(=O)CCSCCc2ccccn2)cc1 | -18%[46.1 µM] | 24%[46.1 µM] | 18% | -1% | 12% | -9%
Cc1nnc(Sc2cc(NCCCO)c([N+](=O)[O-])c3nonc23)s1 | ? | -6%[46.1 µM] | 1% | i | 10µM* | ?
CCCCN(CC)CCCNC(=O)c1cc2c(=O)[nH]c3ccccc3c2s1 | -18% | 7.1µM* | -10% | -9% | ? | -16%
COc1ccccc1C(=O)NC(C)c1cccc2ccccc12 (centres undefined) | -17% | ? | -16% | i | ? | 0%
Cc1ccc2nc(-c3cc(-c4ccccc4)no3)cn2c1 | 0.89µM* | ? | -3% | i | -2% | -48%
COc1cc(OC)c(C(=O)Nc2cccnc2)cc1OC | 0% | 2% | -12% | i | -15% | 1%
CCCCCCCC[n+]1c(C)n(-c2ccccc2)c2ccc(NC(C)=O)cc21 | 7.1µM* | ? | -7% | -6% | 14µM* | ?
COc1ccc(OC)c(-c2cc(Cl)c3c(c2)CC(CNC(=O)c2coc4c2C(=O)CCC4)O3)c1 (centres undefined) | . | . | 3% | -10% | . | 18%
COCC(=O)Nc1sc2c(c1C(=O)OC)CCCC2 | 5% | 3% | . | . | 7.1µM* | 20%
O=C(Nc1cccc(S(=O)(=O)N2CCCC2)c1)c1ccc2c(=O)n3c(nc2c1)CCCCC3 | 21µM* | ? | ? | ? | 2.8µM* | 13µM*
Cc1cc(/C=C/c2c(C)cnc3ccccc23)ccc1N(C)C | . | . | -20% | -21% | . | .
O=C(CCC(=O)N1CC2CCCN2c2ccccc21)NCc1ccc(Cl)cc1 (centres undefined) | 2%[46.1 µM] | . | 0% | 11% | . | -19%
O=[N+]([O-])c1cc2oc3c(c2c(C=NCc2ccccc2)c1O)CCCC3 | ? | 8% | -2% | -15% | ? | 0%
COC1=CC(=O)O[C@@H](/C=C/c2ccccc2)C1 | . | 18% | -7% | -14% | -7% | -17%
COc1ccc(/C=N/n2c(SC)nnc(C(C)(C)C)c2=O)cc1 | ? | -3% | -12% | . | 16% | -5%
O=C(Nc1nccs1)c1ccc(COc2ccccc2Br)o1 | -22% | ? | ? | -30% | 11µM* | .
Cc1ccc(CNC(=O)COC(=O)c2cc3c(s2)CCC(C)C3)cc1 (centres undefined) | 7.9µM* | ? | -9% | -12% | 0% | 1%
CC1CCc2sc(C(=O)OCC(=O)NCc3ccccc3)cc2C1 (centres undefined) | 10µM* | -22% | -27% | -12% | 10% | -15%
CCN1CC=C(c2c[nH]c3ccccc23)CC1 | 6% | ? | ? | ? | 10µM* | -4%
SMILES | LASV entry inh | Marburg entry inh | VACV Venus inh | VACV mCherry inh | HCV inh | FMDV inh
COc1ccccc1OCCCn1cc(C(=O)c2ccco2)c2ccccc21 | ? | -8% | . | . | 11µM* | -12%
CN(C)c1nc2n(c(=O)n1)[C@H](C#N)CS2 | . | 2% | . | . | . | .
N#CC1=C(N)OC2=C(C(=O)CCC2)[C@@H]1CCc1ccccc1 | . | 11%[46.1 µM] | . | . | . | .
O=Cc1ccc(/C=C2\C=Cc3ccccc32)cc1 | . | . | -18% | -9% | . | .
CCOc1ccccc1NC(=O)c1ccc(NC(=O)c2ccco2)cc1 | -3% | ? | -22% | . | 10µM* | ?
Cc1ccc2cc3cc(C(=O)N4CCN(c5ccc(Cl)cc5)CC4)oc3nc2c1 | -4%[46.1 µM] | 7%[46.1 µM] | 2% | -5% | . | -1%
O=C(Nc1ccc(-c2nc3ccccc3o2)cc1)C1CCCO1 (centres undefined) | ? | ? | . | . | -31% | -42%
COc1ccc(C(=O)Nc2cc(NC(=O)c3ccco3)ccc2OC)cc1Cl | 11%[46.1 µM] | -11%[46.1 µM] | -2% | -14% | . | -13%
C[C@H]1CN=C(N(C)C)N1CC1CCC(C(C)(C)C)CC1 (some centres undefined) | . | . | ? | 7.9µM* | ? | ?
CC1CC(C)CN(CCOCCSc2ccc(Cl)cc2)C1 (centres undefined) | ? | 7.1µM* | -27% | i | ? | 20%
C=CCNC(=S)N/N=C/c1ccc(C(C)(C)C)cc1 | ? | ? | -12% | -20% | ? | -7%
CC(C)c1ccc(NC(=O)CSc2nc3ncccc3[nH]2)cc1 | . | . | . | . | ? | -17%
COc1ccc(-n2c(/C=C3/C(=O)Nc4ccccc43)nc3ccccc3c2=O)cc1 | ? | ? | -6% | i | 1% | ?
CN(CC(=O)O)c1ccc(/C=C/c2ccnc3ccccc23)cc1 | . | . | -4% | -2% | . | .
Oc1cccc(-c2nc3ccccc3s2)c1 | ? | 7.1µM* | -20% | . | ? | -44%
CCc1ccc(-c2cc(C(=O)N/N=C/c3c[nH]c4ccccc34)[nH]n2)cc1 | ? | ? | -19% | ? | ? | ?
Nc1ncnc2c1ncn2[C@@H]1O[C@H](CO)[C@@H](O)[C@H]1O | 11% | 17% | 0% | -12% | ? | -22%
C/C(=C\COc1cc(=O)[nH]c2ccccc12)CCC(O)C(C)(C)O (centres undefined) | . | . | -4% | 1% | 0.32µM* | -21%
COCC(C)n1c(-c2ccc3c(c2)NC(=O)CO3)csc1=Nc1ccc(OC(F)F)cc1 (centres undefined) | ? | ? | ? | ? | 10µM* | 20µM*
O=S(=O)(Nc1ccc(Cc2ccncc2)cc1)c1ccc(Cl)c(Cl)c1 | -25% | ? | . | . | 7.9µM* | -6%
CCCCC[C@H](C)N1C[C@H](COCc2ccccc2)Oc2cc(N3CC[C@@H](N(C)C)C3)ccc2S1(=O)=O | . | . | -16% | -14% | . | 3%
CCOC(=O)c1c(C)[nH]c(C(=O)N/N=C/c2cc([N+](=O)[O-])ccc2O)c1C | 6.5µM* | ? | -9% | i | 11µM* | -12%
CCCC1=Nc2cc(C(=O)NCCCOC(C)C)ccc2Sc2ccccc21 | 6.5µM* | ? | . | . | ? | -16%
O=C(Nc1ncc(Cc2ccccc2)s1)C1CCCO1 (centres undefined) | 15µM* | ? | 2% | -18% | 5% | 18%

High-throughput results: PubChem BioAssay, National Center for Advancing Translational Sciences (NCATS)
